# Screening data (PubChem)
# IL-1B inflam inh: qHTS for Inhibitors of Inflammasome Signaling: IL-1-beta AlphaLISA Primary Screen. THP-1 LPS/ATP IL-1B secretion, AlphaLISA, 16 h; stronger effect = lower value. activity change, % at 57.5 µM. actives 4.7% (n = 360,000). AID 743279, 2014; in the data active = activity change below about -50%; inconclusive = mostly about -30% to -49%
#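 Secreted IL-1B measured by AlphaLISA bead assay after 16 h compound exposure of THP-1 cells; compounds (final up to 57.5 uM) added 1 h before LPS (250 ng/mL) and ATP (1.25 mM) stimulation; lower signal means less secretion.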
# DT40 TDP1 no CPT: qHTS for Inhibitors of human tyrosyl-DNA phosphodiesterase 1 (TDP1): qHTS in cells in absence of CPT; actives 15% (n = 420,000); DT40 Tdp1-/- hTDP1 cells, no CPT, ATP luminescence, 48 h; Potency, µM (doses to about 46.2 µM), without a hit: top-dose activity change, negative = growth inhibition, hits mostly inhibitors; AID 686978, 2013; note: potency is the fitted concentration of half-maximal effect; nearly all actives have a fitted effect of over 55% in size
#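 Chicken DT40 Tdp1-/- cells stably complemented with human TDP1 were seeded at 400 cells/well with DMSO in place of 20 nM camptothecin. After compound pinning, cells grew at least 48 hr at 37 °C; viability read by CellTiter-Glo luminescence.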
# LDHA block: qHTS assay for inhibitors of human lactate dehydrogenase; actives 0.15% (n = 480,000); AID 1347041, 2019; purified LDHA, NADH/diaphorase-resazurin fluorescence; stronger effect = lower value; activity change, % (values are at about 110 or 230 µM); in the data active = activity change below about -30%; inconclusive = mostly about -25% to -30%;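 note: plate controls were DMSO wells for no effect and wells without enzyme for full effect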
#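 Remaining NADH was detected by diaphorase (0.133 mg/mL) converting 37 µM resazurin to fluorescent resorufin, read at 0 and 20 minutes. The preceding 5-minute room-temperature reaction used 2 nM LDHA, 0.2 mM sodium pyruvate and 0.06 mM NADH at pH 7.4.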
# VP16 counter: VP16 counterscreen qHTS for inhibitors of ROR gamma transcriptional activity; Potency, µM (series often up to 53.6 µM), for the others: top-dose activity, negative = inhibition, actives largely listed as inhibitors; AID 2546, 2010; Drosophila S2 Gal4-VP16 UAS-luciferase, luminescence, 20 h; actives 3.5% (n = 310,000);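 note: Gal4-VP16 expression switched on by copper sulfate through the metallothionein promoter; potency is the fitted concentration of half-maximal effect; nearly all actives have a fitted effect of over 50% in size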
# RORg inh: qHTS for inhibitors of ROR gamma transcriptional activity; AID 2551, 2010; Nuclear receptor ROR-gamma (Mus musculus), P51450; Drosophila S2 Gal4-RORgamma UAS-luciferase reporter, 20 h; Potency, µM (series often up to 53.6 µM), for inactives: at the top dose activity change, negative = inhibition, most hits filed as inhibitors; actives 5.4% (n = 310,000); note: potency is the fitted concentration of half-maximal effect; nearly all actives have a fitted effect of over 60% in size
# Target sequence (P51450 whole entry, looked up, the tested form may be a part): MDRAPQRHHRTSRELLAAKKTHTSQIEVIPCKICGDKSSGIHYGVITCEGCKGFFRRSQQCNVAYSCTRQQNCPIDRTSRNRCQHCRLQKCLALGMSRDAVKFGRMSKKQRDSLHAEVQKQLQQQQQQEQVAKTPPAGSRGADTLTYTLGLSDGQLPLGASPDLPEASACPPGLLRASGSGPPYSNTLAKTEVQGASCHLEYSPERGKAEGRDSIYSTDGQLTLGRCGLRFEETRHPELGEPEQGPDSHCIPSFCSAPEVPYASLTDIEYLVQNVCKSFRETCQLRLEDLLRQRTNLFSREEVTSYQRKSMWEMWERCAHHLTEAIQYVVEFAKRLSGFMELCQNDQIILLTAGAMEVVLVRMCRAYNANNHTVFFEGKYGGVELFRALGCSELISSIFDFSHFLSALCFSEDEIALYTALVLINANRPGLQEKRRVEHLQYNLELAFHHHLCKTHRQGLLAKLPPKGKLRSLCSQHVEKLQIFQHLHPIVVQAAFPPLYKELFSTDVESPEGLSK
#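 Drosophila S2 cells stably expressing Gal4-DBD/mouse RORγ fusion under metallothionein promoter plus UAS-luciferase; compound 1 h, then 700 uM CuSO4 induction for 20 h at ambient temperature; inhibition read as reduced luminescence.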
# DT40 TDP1 CPT: qHTS for Inhibitors of human tyrosyl-DNA phosphodiesterase 1 (TDP1): qHTS in cells in presence of CPT | chicken DT40 Tdp1-/-;hTDP1 cells + 20 nM CPT, ATP luminescence, 48 h | actives 12% (n = 420,000) | Potency, µM (highest dose often 46.2 µM), for the others: at the highest dose activity change, negative = growth inhibition, hits mostly inhibitors; note: potency is the fitted concentration of half-maximal effect; nearly all actives have a fitted effect of over 55% in size
#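 Chicken DT40 Tdp1-/- cells complemented with human TDP1, 400 cells/well, exposed to compounds plus 20 nM camptothecin for at least 48 h at 37 C; viability read as ATP content by CellTiter-Glo luminescence.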
# * = called active by the depositor; ? = inconclusive; . = no result given; [ ] = dose if it differs, or a comment. Rows were chosen to be rich in hits. Some 18% of all compounds tested hit in one or more screens of this group. Unless noted, calls come from the whole dose curve; as a rule, active = well fitted curve in the direction sought with a large enough effect; inconclusive = small, poorly fitted or top-dose-only effect, or another doubt; inactive = no such curve, though single readings can be large; an effect the other way counts as inactive or inconclusive. Unless noted, % is set by controls: 0 for no effect and ±100 for the full control effect.
SMILES,IL-1B inflam inh,DT40 TDP1 no CPT,LDHA block,VP16 counter,RORg inh,DT40 TDP1 CPT
COc1ccc(/C=N/NC(=O)c2ccc(F)cc2)cc1CN1CCc2cc(OC)c(OC)cc2C1C (stereo not drawn),-59*,18µM*,-1,-14%,5%,?
COc1cc(-c2n[nH]c(=S)n2-c2ccc(Br)cc2)cc(OC)c1OC,12,8%,-5,?,8.9µM*,-5%
Cc1ccc(S(=O)(=O)N(C)c2ccc(C(=O)N3CCN(Cc4ccc5c(c4)OCO5)CC3)cc2)cc1,-73*,21µM*,9,?,-22%,?
COc1cccc(-c2ccc(NC(=O)C3CCCN(Cc4cnn(C(C)C)c4)C3)cc2)c1 (stereo not drawn),-79*,?,-4,-21%,-32%,23µM*
COc1ccccc1Nc1ncnc2c1nc1n2CCCC1,.,8.2µM*,1,.,.,7.3µM*
CCOc1ccc(NC(=O)CSc2nnc3c(n2)[nH]c2ccc(S(=O)(=O)N4CCCCC4)cc23)cc1,.,16µM*,4,.,.,13µM*
CSc1cccc(NC(=S)N2CCC(N(C)C3CCCCC3)CC2)c1,-27,?,-8,7%,-14%,2%
CN1CCN(c2cc(-c3ccccc3C(F)(F)F)ncn2)CC1,.,9%,.,2%,-16%,4%
CC(=O)N1CCCc2cc(S(=O)(=O)NCc3cccs3)ccc21,.,.,-4,.,.,.
COc1cc([N+](=O)[O-])cc(/C=N/NC(=O)Cn2nc(C)cc2C)c1O,7,23µM*,6,?,?,?
CCOC(=O)N1CCN(CC(=O)c2c[nH]c3ccc(F)cc23)CC1,.,.,.,1%,5%,.
CC(=O)Oc1ccccc1N(C(C)=O)S(=O)(=O)c1ccc(C)cc1,0,-2%,-2,-4%,11%,-12%
COC(=O)C(C)Oc1ccc2c(-c3ccccc3)cc(=O)oc2c1 (stereo not drawn),.,.,-32*,.,.,.
Cn1c(=O)c2c(nc(NCc3ccco3)n2Cc2ccc(Cl)cc2)n(C)c1=O,.,.,6,.,.,.
CCOC(=O)N/N=C/c1c(C)nn(-c2ccccc2Cl)c1Cl,-9,?,1,?,?,?
COc1cc(/C=C/[N+](=O)[O-])ccc1OC(=O)/C=C/c1ccc(F)cc1,?,2.3µM*,-7,?,-18%[1.91 µM],3.3µM*
CCCN1CCN(CCCNC(=O)c2ccc3c(c2)sc2nc(-c4ccc(C)cc4)cn23)CC1,.,1.2µM*,4,.,.,1.3µM*
COC(=O)c1cc(NC(=O)c2ccc(OC(F)F)c(OC)c2)c(F)cc1F,.,.,2,.,.,.
CCN(C(=O)c1cc(=O)c2cc(C)ccc2o1)c1ccccc1,.,.,0,.,.,.
CCOc1ccc(-c2c(C(=O)N/N=C/c3ccco3)nnn2-c2nonc2N)cc1,10,?,0,?,?,?
COc1cc2ncc3c(-c4ccccc4)nn(-c4ccc(C)cc4)c3c2cc1OC,.,16µM*,-3,.,.,16µM*
COC(=O)C1=CN(c2ccc(OC)cc2OC)C(N)=C(C#N)C1c1ccc(OC)cc1 (stereo not drawn),-6,21µM*,7,.,.,?
CCCCCCN(C(=O)CCCCCN1C(=O)NC(c2ccc(-c3ccccc3)cc2)C(C(=O)OCc2ccccc2)=C1C)C(C(=O)NCCCC)C1CCCCC1 (stereo not drawn),.,.,.,0%,15%,.
CCOC(=O)C(NC(=O)/C=C/c1ccc(OCC)c(OC)c1)C(=O)OCC,.,.,-4,.,.,.
COc1ccc(C(=O)Nc2ccc(SC(F)F)cc2)cc1,31,?,-3,0%,?,-30%
SMILES,IL-1B inflam inh,DT40 TDP1 no CPT,LDHA block,VP16 counter,RORg inh,DT40 TDP1 CPT
Cc1cccc(/C=C2/C(=O)/C(=C/c3ccccc3C)C3CCC2N3C)c1 (stereo not drawn),-7,18µM*,2,0%,0%,21µM*
Cc1ccc(C(=O)N/N=C/c2ccc([N+](=O)[O-])s2)cc1,-19,7.3µM*,-35*,1.3µM*,0.71µM*,8.2µM*
Cc1ccc(-c2c(C(=O)NCCc3ccc(Cl)cc3)oc(=O)c3ccccc23)cc1,.,?,-1,.,.,?
O=S1(=O)c2ccc(Br)cc2N2CCC[C@@H]2CN1C1CC1,19,?,0,.,.,?
NCCCCCc1nnc(SC/C=C/c2ccccc2)o1,-1,23µM*,-1,-20%,-2%,18µM*
COc1ccc(C2=NN3C(C2)c2ccccc2OC32C(=O)N(C)c3ccccc32)cc1 (stereo not drawn),-5,21µM*,10,-11%[0.365 µM],-13%,?
CC1=C(C(=O)OC(C)C)[C@@H](c2cccc3nonc23)C([N+](=O)[O-])=C(C)N1,.,15µM*,.,.,.,?
Cc1cccc(N2CCN(CC(O)COc3ccc(Cl)cc3)CC2)c1 (stereo not drawn),?,13µM*,-1,-11%,-20%,?
COc1ccccc1C(C)Nc1nc(-c2cccnc2)nc2ccccc12 (stereo not drawn),?,23µM*,-4,0%,-4%,18µM*
CCCc1[nH]nc2c1C(c1ccc(OCCN3CCOCC3)c(OCC)c1)C(C#N)=C(N)O2 (stereo not drawn),-7,-8%,7,10%,-7%,-26%
CC1CCN(C(=O)c2[nH]cnc2C(=O)NCCCCCNC(=O)OC(C)(C)C)CC1,-2,-22%,-15,.,.,?
CN(CC(=O)NCCc1cccc2ccccc12)c1ncnc2nc[nH]c12,.,.,-2,.,.,.
C=CCn1cc(C(=O)N2CCN(c3ccccc3)CC2)c(=O)c2cc(S(=O)(=O)N3CCCC3)ccc21,-3,3%,-9,1%,16%,?
CS(=O)(=O)N1CCN(c2nc(-c3cccs3)nc3ccccc23)CC1,.,11µM*,-1,.,.,16µM*
CC(OC(=O)c1cc(-c2ccco2)nc2ccccc12)C(=O)NC(=O)NC1CCCCC1 (stereo not drawn),.,.,4,.,.,.
